“And” between values parts separate entries of the source, which are not always exact repeats. Equal entries are not always repeated. Records with an inconclusive call do not appear. More than one record can exist for a structure, and the calls need not agree. The source made the active and inactive calls. Unless noted, calls come from the whole dose curve; as a rule, active = well fitted curve in the direction sought with a large enough effect; inconclusive = small, poorly fitted or top-dose-only effect, or another doubt; inactive = no such curve, though single readings can be large; an effect the other way counts as inactive or inconclusive.
Experiments:
[1] = biological target: Guanine nucleotide-binding protein G(i) subunit alpha-1 (Homo sapiens) (UniProt P63096); experiment: qHTS Assay for Inhibitors of RGS12 GoLoco Motif Activity (Green Fluorophore) (AID 879);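 note: negative values mean loss of peptide binding seen as reduced polarization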
Outline: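 A drop in FITC polarization marked displacement of the FITC-tagged RGS12 GoLoco peptide (10 nM) from Gαi1 (50 nM). Compounds were incubated 10 min at room temperature in Tris pH 7.5 buffer containing 150 mM NaCl, 0.1 mM GDP and 0.05% NP40; unlabeled peptide titration served as control.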

[2] = biological target: Cytochrome P450 2C9 (Homo sapiens) (UniProt P11712); experiment: qHTS Assay for Inhibitors and Substrates of Cytochrome P450 2C9 (AID 883); note: nearly all actives have a fitted effect of over 60% in size; note: potency is the fitted concentration of half-maximal effect
Outline: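 Inhibition of CYP2C9 is scored as loss of luminescence, with 57uM sulphaphenazole defining 100% inhibition. Substrate Luciferin-H is used at 100uM, equal to its KM; enzyme at 10nM in 25mM KPO4, 60 min at 37C with NADPH regeneration.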

[3] = biological target: Cytochrome P450 3A4 (Homo sapiens) (UniProt P08684); experiment: qHTS Assay for Inhibitors and Substrates of Cytochrome P450 3A4 (AID 884); note: nearly all actives have a fitted effect of over 50% in size; note: potency is the fitted concentration of half-maximal effect
Outline: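 Luminescent readout of luciferin produced by CYP3A4 (20 nM) dealkylation of Luciferin-PPXE, 25 uM (its KM). NADPH-driven reaction ran 60 min at RT after 10 min compound preincubation; data scaled to 57 uM ketoconazole as 100% inhibition.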

[4] = biological target: Cytochrome P450 2D6 (Homo sapiens) (UniProt P10635); experiment: qHTS Assay for Inhibitors and Substrates of Cytochrome P450 2D6 (AID 891); note: nearly all actives have a fitted effect of over 60% in size; note: potency is the fitted concentration of half-maximal effect
Outline: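 Luminescent read-out of luciferin formed by 5 nM human CYP2D6 demethylating 30 uM Luciferin-ME EGE (Km level) over 60 min at room temperature after NADPH regeneration addition. Data normalized to full inhibition by 1.43 uM quinidine.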

[5] = qHTS Assay for Identification of Small Molecule Antagonists for NFkB Signaling Pathway (AID 895; active = well fitted inhibition curve with a large enough effect in the signal ratio, with a control signal flat, not every such curve was filed as active; the % refers to the signal ratio)
Outline: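 Beta-lactamase reporter read-out (460 and 530 nm emission ratio, 405 nm excitation, 2 hrs substrate loading RT) after 5 hr stimulation with 10 pM TNF alpha in compound-treated NFkB-bla ME-180 cells in low-serum medium.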

[6] = biological target: Cytochrome P450 2C19 (Homo sapiens) (UniProt P33261); experiment: qHTS Assay for Inhibitors and Substrates of Cytochrome P450 2C19 (AID 899); note: nearly all actives have a fitted effect of over 60% in size; note: potency is the fitted concentration of half-maximal effect
Outline: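 5nM enzyme + 10uM Luciferin-H EGE (=KM), 50mM KPO4; cpd pin-transferred, 10 min 37C; NADPH regen, 60 min 37C; stopped w/ luciferin detection reagent, 20 min; luminescence. Normalized to 57uM ketoconazole (AC100).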

[7] = Confirmation and Secondary Assay for Modulators of Hemoglobin Beta Chain Splicing at IVS2 654 locus (AID 910);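 note: HeLa cells stably carrying EGFP split by mutant beta-globin IVS2-654 intron; per-well total GFP intensity by laser scanning cytometry after 2-day treatment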;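 note: potency is the fitted concentration of half-maximal effect; potency of activators that raise GFP signal by restoring correct splicing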
Outline: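 Readout: per-well total peak green fluorescence (488 nm ex, 500–520 nm em) from objects 5–250 µm, reflecting correct splicing of an EGFP-654 reporter. Compounds were applied for 2 days at 37 °C to overnight-plated HeLa EGFP-654 cells; controls were DMSO and 500 nM IVS2-654 PNA.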

[8] = Confirmation and Secondary Assay for Modulators of Hemoglobin Beta Chain Splicing at IVS2 705 locus (AID 930);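 note: HeLa cells stably expressing the EGFP-705 splicing reporter; GFP fluorescence per well restored by corrected splicing of the IVS2-705 intron in EGFP; series mostly up to about 46 µM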
Outline: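 Per-well GFP, captured at 1 x 8 µm resolution with 488 nm excitation, served as the read-out for HeLa EGFP-705 cells incubated 2 days with test compound versus DMSO.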

[9] = biological target: Muscarinic acetylcholine receptor M1 (Rattus norvegicus) (UniProt P08482); experiment: qHTS Assay for Antagonists of Acetylcholine Muscarinic M1 Receptor: Measurement of IP-One Response (AID 944); note: nearly all actives have a fitted effect of over 75% in size; note: potency is the fitted concentration of half-maximal effect
Outline: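 Read-out: HTRF competition between d2-IP1 and Eu-cryptate anti-IP1 antibody, emission 620 and 665 nm. Stimulus was carbachol, EC80 (200 nM), for 30 min in M1-CHO cells (rat receptor), after 10 min compound pre-treatment.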

[10] = biological target: Pyruvate kinase (Leishmania mexicana) (UniProt Q27686); experiment: qHTS Validation Assay for Inhibitors of Leishmania Mexicana Pyruvate Kinase (AID 945)
Outline: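 An endpoint luciferase assay: 0.2 nM LmPYK E451W turns over 0.5 mM PEP with 0.1 mM ADP for 1 h at room temperature, pH 7.2, before PKLight addition. Values are normalized to DMSO-only wells.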

[11] = biological target: Pyruvate kinase PKM (Homo sapiens) (UniProt P14618); experiment: qHTS Assay for Activators of Human Muscle Pyruvate Kinase (AID 954; active = well fitted curve in the direction sought with a large enough effect, not every such curve was filed as active)
Outline: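 A coupled luminescent readout tracked ATP made from ADP by purified PKM2. Final conditions included 0.1 nM enzyme, PEP and ADP at 0.5 and 0.1 mM, pH 7.2 imidazole buffer with BSA, and a one-hour room-temperature reaction.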

[12] = Cellular Toxicity (caspase-3) Renal Proximal Tubule (AID 667);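 note: cells exposed to compound for 16 hours at 37 °C before detection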
Outline: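 Caspase-Glo 3/7 read-out, rat primary kidney proximal tubule cells. Compound exposure 16 h, 37 °C; detection after 1 h at RT. Activity scaled to DMSO and 10 uM staurosporine.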

[13] = Cell Viability - LYMP2-001 (AID 921);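 note: series mostly up to about 92 µM; cells exposed to compound for 24 h at 37 °C; nearly all actives have a fitted effect of over 70% in size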
Outline: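 A lymphoblastoid cell line of human origin was treated with library compounds across a concentration series for 24 hours, and viable cell number was estimated from ATP-driven luciferase light output. Hill modeling gave AC50.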

[14] = MultiTox-Fluor Cytotoxicity Assay - LYMP1-001 - Dead Cells (AID 946)
Outline: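 AC50 from Hill fit of concentration-response; data normalized to DMSO (basal) and 15 uM tetraoctylammonium bromide (100%). LYMP1-001 lymphoblastoid cells, 2500/well, 16 hr compound at 37 C; dead-cell protease fluorescence, Ex/Em 485/520.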

[15] = MultiTox-Fluor Cytotoxicity Assay - LYMP1-001 - Live Cells (AID 947)
[16] = Cell Viability - LYMP1-002 - Assay at 16 hr (AID 948)
Outline: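 In this qHTS, lymphoblastoid LYMP1-002 cells (human) receive compounds for 16 hr at 37 C. Viability is taken from CellTiter-Glo ATP luminescence, and AC50 derives from standard Hill fits.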

[17] = MultiTox-Fluor Cytotoxicity Assay - LYMP1-002 - Live Cells (AID 955);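 note: cells exposed to compound for 16 hours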
Outline: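 LYMP1-002 lymphoblastoid cells; 2500 cells/well; 16 hr compound exposure, 37 C; MultiTox-Fluor reagent 60 min RT; live-cell fluorescence Ex/Em=405/510; qHTS concentration-response, Hill-equation AC50; tetraoctylammonium bromide positive control.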

[18] = biological target: Cytochrome P450 3A4 (Homo sapiens) (UniProt P08684); experiment: qHTS Assay for Activators of Cytochrome P450 3A4 (AID 885); note: nearly all actives have a fitted effect of over 65% in size
Outline: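 CYP3A4 activity: Luciferin-PPXE O-dealkylation, 25uM substrate, 200mM KPO4, RT throughout. Read-out is luciferase luminescence; higher values reflect activation.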

[19] = qHTS Assay for Identification of Small Molecule Antagonists for Thrombopoietin (TPO) Signaling Pathway (AID 918); details: TPO-dependent cell signaling reporter, antagonist mode; note: potency is the fitted concentration of half-maximal effect; nearly all actives have a fitted effect of over 60% in size
Outline: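 Luminescence read-out: GPIIb-promoter luciferase in Ba/F3 cells carrying human TPO receptor. Compounds added with 26 pM TPO (EC50), 24 hrs, 37 C, 5% CO2; cells deprived of IL-3 overnight beforehand. Inhibition of signal scored.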

Measured: Potency

Sequence of Guanine nucleotide-binding protein G(i) subunit alpha-1 (Homo sapiens) (P63096 whole entry, looked up): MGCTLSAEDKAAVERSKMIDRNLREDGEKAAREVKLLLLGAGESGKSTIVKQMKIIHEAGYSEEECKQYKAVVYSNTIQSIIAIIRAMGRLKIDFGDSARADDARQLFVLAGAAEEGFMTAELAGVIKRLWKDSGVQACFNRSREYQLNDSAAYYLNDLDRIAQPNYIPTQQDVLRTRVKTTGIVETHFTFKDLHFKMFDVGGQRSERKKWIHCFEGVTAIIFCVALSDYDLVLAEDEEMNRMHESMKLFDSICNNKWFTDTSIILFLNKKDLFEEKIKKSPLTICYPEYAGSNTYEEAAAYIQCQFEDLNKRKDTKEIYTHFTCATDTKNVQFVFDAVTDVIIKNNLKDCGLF
Sequence of Cytochrome P450 3A4 (Homo sapiens) (P08684 whole entry, looked up): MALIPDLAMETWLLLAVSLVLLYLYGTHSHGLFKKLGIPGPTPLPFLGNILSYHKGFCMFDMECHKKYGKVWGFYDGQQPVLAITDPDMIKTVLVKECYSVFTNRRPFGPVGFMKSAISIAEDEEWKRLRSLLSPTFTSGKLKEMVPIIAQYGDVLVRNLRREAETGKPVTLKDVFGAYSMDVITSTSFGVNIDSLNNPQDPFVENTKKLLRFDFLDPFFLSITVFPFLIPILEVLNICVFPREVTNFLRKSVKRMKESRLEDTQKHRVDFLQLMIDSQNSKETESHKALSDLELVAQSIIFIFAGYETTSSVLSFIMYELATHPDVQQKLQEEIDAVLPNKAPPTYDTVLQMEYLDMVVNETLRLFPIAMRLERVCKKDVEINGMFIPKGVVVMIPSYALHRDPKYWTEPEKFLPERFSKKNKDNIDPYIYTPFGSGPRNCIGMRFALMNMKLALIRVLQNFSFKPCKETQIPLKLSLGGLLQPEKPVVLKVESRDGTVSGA
Sequence of Pyruvate kinase (Leishmania mexicana) (Q27686 2-499 E452W): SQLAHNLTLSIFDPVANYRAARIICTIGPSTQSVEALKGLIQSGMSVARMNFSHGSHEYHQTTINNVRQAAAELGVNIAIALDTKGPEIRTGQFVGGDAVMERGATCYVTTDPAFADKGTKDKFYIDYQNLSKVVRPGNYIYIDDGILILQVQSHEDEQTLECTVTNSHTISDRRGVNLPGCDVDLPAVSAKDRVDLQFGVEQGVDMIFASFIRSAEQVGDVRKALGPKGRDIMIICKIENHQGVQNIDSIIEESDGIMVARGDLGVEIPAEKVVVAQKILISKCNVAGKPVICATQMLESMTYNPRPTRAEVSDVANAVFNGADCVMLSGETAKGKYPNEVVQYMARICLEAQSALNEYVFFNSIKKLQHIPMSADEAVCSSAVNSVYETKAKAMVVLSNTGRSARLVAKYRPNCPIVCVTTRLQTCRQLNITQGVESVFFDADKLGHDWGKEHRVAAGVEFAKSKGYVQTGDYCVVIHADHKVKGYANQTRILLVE
Sequence of Pyruvate kinase PKM (Homo sapiens) (P14618 whole entry, looked up): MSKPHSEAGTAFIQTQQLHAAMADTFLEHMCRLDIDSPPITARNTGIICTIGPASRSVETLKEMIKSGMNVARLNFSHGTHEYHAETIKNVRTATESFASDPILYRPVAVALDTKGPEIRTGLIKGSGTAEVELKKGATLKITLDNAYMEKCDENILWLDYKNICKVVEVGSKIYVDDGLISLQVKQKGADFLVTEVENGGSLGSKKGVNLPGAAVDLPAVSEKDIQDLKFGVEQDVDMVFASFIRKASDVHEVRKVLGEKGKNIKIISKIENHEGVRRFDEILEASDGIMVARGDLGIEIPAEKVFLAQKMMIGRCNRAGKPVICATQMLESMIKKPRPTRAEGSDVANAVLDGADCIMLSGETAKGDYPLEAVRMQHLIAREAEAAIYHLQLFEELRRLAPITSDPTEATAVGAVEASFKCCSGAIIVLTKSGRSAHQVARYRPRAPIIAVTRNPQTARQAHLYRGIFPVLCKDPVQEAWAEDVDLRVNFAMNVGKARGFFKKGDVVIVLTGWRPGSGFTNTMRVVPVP
Sequence of Muscarinic acetylcholine receptor M1 (Rattus norvegicus) (P08482 whole entry, looked up): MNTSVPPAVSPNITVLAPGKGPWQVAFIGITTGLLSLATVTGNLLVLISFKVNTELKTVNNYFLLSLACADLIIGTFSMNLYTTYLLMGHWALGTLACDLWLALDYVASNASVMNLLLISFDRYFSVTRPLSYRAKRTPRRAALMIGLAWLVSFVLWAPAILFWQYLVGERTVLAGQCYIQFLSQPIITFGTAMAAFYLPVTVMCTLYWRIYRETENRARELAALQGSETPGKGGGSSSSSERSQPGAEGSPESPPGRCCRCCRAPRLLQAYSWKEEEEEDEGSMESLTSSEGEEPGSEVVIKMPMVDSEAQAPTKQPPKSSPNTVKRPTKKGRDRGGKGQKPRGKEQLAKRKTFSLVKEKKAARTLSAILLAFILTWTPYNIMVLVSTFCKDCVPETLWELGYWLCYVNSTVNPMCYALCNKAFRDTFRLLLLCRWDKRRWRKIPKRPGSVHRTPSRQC
Sequence of Cytochrome P450 2C19 (Homo sapiens) (P33261 whole entry, looked up): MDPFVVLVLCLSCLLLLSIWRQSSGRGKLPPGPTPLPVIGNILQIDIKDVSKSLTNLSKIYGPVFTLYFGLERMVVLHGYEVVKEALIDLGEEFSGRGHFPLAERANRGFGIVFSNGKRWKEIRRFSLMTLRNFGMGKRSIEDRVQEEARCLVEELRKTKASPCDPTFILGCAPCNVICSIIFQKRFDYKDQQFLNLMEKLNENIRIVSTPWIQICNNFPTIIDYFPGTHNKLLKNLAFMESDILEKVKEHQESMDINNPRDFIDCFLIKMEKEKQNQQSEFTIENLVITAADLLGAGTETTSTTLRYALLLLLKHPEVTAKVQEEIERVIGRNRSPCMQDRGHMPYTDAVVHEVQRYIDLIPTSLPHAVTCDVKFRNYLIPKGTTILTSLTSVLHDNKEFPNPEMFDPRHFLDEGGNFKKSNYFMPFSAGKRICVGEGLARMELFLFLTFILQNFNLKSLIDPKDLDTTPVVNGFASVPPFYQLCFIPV
Sequence of Cytochrome P450 2D6 (Homo sapiens) (P10635 whole entry, looked up): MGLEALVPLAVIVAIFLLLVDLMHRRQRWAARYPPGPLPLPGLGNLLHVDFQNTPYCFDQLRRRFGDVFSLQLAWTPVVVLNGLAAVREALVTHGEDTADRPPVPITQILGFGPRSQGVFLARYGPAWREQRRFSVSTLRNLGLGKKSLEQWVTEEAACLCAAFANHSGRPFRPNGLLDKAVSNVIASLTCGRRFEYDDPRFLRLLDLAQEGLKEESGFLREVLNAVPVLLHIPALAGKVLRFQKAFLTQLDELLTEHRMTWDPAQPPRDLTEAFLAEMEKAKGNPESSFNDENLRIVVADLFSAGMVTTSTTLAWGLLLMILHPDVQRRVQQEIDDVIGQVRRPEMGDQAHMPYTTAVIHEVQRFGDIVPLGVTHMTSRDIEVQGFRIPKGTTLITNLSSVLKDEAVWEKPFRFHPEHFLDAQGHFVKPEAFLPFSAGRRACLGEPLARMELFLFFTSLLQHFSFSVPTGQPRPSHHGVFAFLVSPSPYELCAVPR
Sequence of Cytochrome P450 2C9 (Homo sapiens) (P11712 whole entry, looked up): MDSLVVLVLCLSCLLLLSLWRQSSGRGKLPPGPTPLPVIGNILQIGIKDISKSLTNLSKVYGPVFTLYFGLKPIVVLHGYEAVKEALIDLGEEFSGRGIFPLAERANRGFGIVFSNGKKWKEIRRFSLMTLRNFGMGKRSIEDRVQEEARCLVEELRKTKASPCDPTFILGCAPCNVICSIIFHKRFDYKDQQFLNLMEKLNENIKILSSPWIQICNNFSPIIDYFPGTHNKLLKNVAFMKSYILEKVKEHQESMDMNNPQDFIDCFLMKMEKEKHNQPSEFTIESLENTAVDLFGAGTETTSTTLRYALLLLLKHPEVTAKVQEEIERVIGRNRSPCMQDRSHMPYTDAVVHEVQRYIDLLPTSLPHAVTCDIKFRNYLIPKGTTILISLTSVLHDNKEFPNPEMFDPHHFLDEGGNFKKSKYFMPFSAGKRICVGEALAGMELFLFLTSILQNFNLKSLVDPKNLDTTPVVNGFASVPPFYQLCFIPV

O=C1CCCN1CC#CCN1CCCC1
inactive: [1] | [3] | [5] | [7] | [8] | [9] | [10] | [11]
inactive and 2 µM (active): [2]
active: [4] 7.94 µM | [6] 0.158 µM

Nc1ccc(Sc2ccc(N)cc2)cc1
inactive: [12] | [13] | [14] | [15] | [16] | [17]

CN(C)NC(=O)CCC(=O)O
inactive: [12] | [3] | [13] | [14] | [15] | [16] | [17]

CCOP(=O)(NC(C)C)Oc1ccc(SC)c(C)c1 (stereo not given)
inactive: [12] | [18] | [13] | [14] | [16] | [17]

CCCCc1ccc(C(=O)O)nc1
inactive: [1] | [2] | [3] | [18] | [4] | [6] | [9] | [10] | [11]

Clc1cnc(Oc2ccc(Oc3ncc(Cl)cc3Cl)cc2)c(Cl)c1
inactive: [1] | [2] | [9] | [10] | [11]

C1CCC(NC2CCCCC2)CC1
inactive: [12] | [3] | [13] | [14] | [15] | [16] | [17]

Cc1nc(-c2ccc(-c3ccc(C(=O)N4CCc5cc6c(cc54)C4(CCN(C)CC4)CO6)cc3)c(C)c2)no1
inactive: [1] | [18] | [10] | [11]
active: [2] 7.94 µM | [6] 3.98 µM | [19] 12.6 µM

O=[N+]([O-])c1c2ccccc2cc2ccccc12
inactive: [12] | [18] | [13] | [14] | [15] | [16] | [17]

CCCCOC(=O)c1ccccc1C(=O)OCc1ccccc1
inactive: [12] | [18] | [13] | [14] | [15] | [16] | [17]

CN(C)[C@@H]1C(=O)C(C(N)=O)=C(O)[C@@]2(O)C(=O)C3=C(O)c4c(O)cccc4[C@@](C)(O)[C@H]3[C@H](O)[C@@H]12
inactive: [12] | [3] | [14] | [15] | [16] | [17]

c1cc2ccc3cccc4ccc(c1)c2c34
inactive: [12] | [18] | [13] | [14] | [15] | [16] | [17]

Cc1cc(O)ccc1Cl
inactive: [12] | [3] | [7] | [13] | [8] | [14] | [15] | [16] | [17]

Cc1nccc2c1[nH]c1ccccc12
inactive: [1] | [2] | [18] | [6] | [7] | [8] | [9] | [10] | [11]
active: [3] 3.98 µM

CCCN(CCC)[C@@H]1CCc2ccc(O)cc2C1
inactive: [1] | [2] | [5] | [10] | [11]
active: [4] 0.794 µM | [9] 5.01 µM and 3.98 µM

C=CC(=O)NCNC(=O)C=C
inactive: [12] | [3] | [13] | [14] | [15] | [16] | [17]

CCOCCOC(C)=O
inactive: [12] | [3] | [13] | [14] | [15] | [16] | [17]

CC(C)(O)C(=O)Nc1ccc([N+](=O)[O-])c(C(F)(F)F)c1
inactive: [12] | [18] | [13] | [14] | [15] | [16] | [17]

OCCCBr
inactive: [12] | [3] | [13] | [14] | [16] | [17]

O=C(O)COc1ccccc1
inactive: [12] | [3] | [13] | [14] | [16] | [17]

Nc1ccc(Cl)cc1N
inactive: [12] | [18] | [14] | [15] | [16] | [17]

CC(=O)NCCc1c[nH]c2ccccc12
inactive: [1] | [2] | [4] | [6] | [9] | [10] | [11]

O=[N+]([O-])c1cc([N+](=O)[O-])c2ccccc2c1
inactive: [12] | [3] | [13] | [14] | [15] | [16] | [17]

CC[C@@]1(O)C(=O)OCc2c1cc1n(c2=O)Cc2cc3ccccc3nc2-1
active: [19] 0.126 µM
inactive and 1 µM (active): [7]
inactive: [1] | [2] | [18] | [4] | [6] | [8] | [10] | [11]
6.31 µM (active) and inactive: [3]

Cn1cnc(CCN)c1
inactive: [1] | [2] | [5] | [6] | [9] | [10] | [11]

O=S(=O)(c1ccc(Cl)cc1)c1ccc(Cl)cc1
inactive: [12] | [18] | [13] | [14] | [15] | [16] | [17]

COC(C)(C)CCCC(C)C/C=C/C(C)=C/C(=O)OC(C)C (stereo not given)
inactive: [12] | [18] | [7] | [13] | [8] | [14] | [15] | [16] | [17]

CCCCCCCCc1ccc(O)cc1
inactive: [12] | [3] | [13] | [14] | [15] | [16] | [17]

From PubChem BioAssay (NCATS)
